{"source": "PubChem BioAssay", "note": "A number with no mark means an inactive call. Active and inactive are the calls of the source. The rule behind the calls is not given here."}
{"molecular_target": "L-lactate dehydrogenase (Plasmodium falciparum (isolate CDC / Honduras)) (UniProt Q27743)", "sequence (Q27743 whole entry, looked up)": "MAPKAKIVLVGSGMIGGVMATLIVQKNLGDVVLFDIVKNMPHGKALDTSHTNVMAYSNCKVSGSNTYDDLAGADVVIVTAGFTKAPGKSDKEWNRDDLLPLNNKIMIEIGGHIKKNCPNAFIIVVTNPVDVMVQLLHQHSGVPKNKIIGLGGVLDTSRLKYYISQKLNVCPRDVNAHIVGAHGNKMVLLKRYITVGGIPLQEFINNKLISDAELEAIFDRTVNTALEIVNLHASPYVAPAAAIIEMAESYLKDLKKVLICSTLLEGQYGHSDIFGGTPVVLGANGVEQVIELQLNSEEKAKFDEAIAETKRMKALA", "assay": "PfLDH activity inhibition – cell lysate, 3D7 strain, counter-screen for P. falciparum growth inhibition project (AID 2304);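 note: 0% = vehicle and 100% = reference inhibitor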", "conditions": "P. falciparum 3D7 crude extract, LDH APAD/NBT absorbance; at 2 µM; active compounds read high", "units": {"inhibition": "%"}}
{"compound": "CN(C)CCOC(=O)C1(O)CCC2CC1C2(C)C", "note": "(configuration not stated)", "inhibition": -9}
{"compound": "COc1ccc(C=C2SC(=O)NC2=Nc2ccccc2)c(OC)c1", "inhibition": -3}
{"compound": "O=C(Nc1cccc(-c2cccc(-c3nc4ccc(C(F)(F)F)cc4[nH]3)c2)c1)c1ccoc1", "inhibition": -2}
{"compound": "Cc1ccc(Sc2ccc(NC(=O)CN3CCN(C(=O)c4ccco4)CC3)cc2)cc1C", "inhibition": 1}
{"tested_on": "not listed separately", "assay": "inhibition of 3D7 malaria parasite growth – strain 3D7 (AID 2306);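 note: 0% = DMSO wells and 100% = chloroquine plus artemisinin control wells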", "conditions": "P. falciparum 3D7 erythrocytic growth, LDH absorbance, 72 h; at 2 µM; active compounds read high"}
{"compound": "O=C(N[C@@H](Cc1ccccc1)C(=O)NC1CCCCC1)c1ccc(O)c(-c2ccc(Cl)c(Cl)c2)c1", "growth inhibition": "98% (active)"}
{"compound": "O=[N+]([O-])c1ccc2nc(Nc3cccc(C(F)(F)F)c3)c(Nc3cccc(C(F)(F)F)c3)nc2c1", "growth inhibition": "101% (active)"}
{"compound": "C[C@H](Cc1ccc(CCc2ccc(C[C@@H](C)NC[C@H](O)c3cccc(Cl)c3)cc2)cc1)NC[C@H](O)c1cccc(Cl)c1", "growth inhibition": "95% (active)"}
{"compound": "COc1ccc2nccc([C@@H](O)CN3CCC(NCc4cc5ccccc5[nH]4)CC3)c2n1", "growth inhibition": "101% (active)"}
{"compound": "C=CCc1cccc(OC)c1OCCCON1C(N)=NC(N)=NC1(C)C", "growth inhibition": "94% (active)"}
{"compound": "Cc1ccc2nc(-c3ccc(C=CC(=O)NC4CCN(Cc5ccccc5)CC4)cc3)[nH]c2c1", "growth inhibition": "101% (active)"}
{"compound": "CCOc1c(OC)ccc2c1CCN(CCN1CCC(CNC(=O)c3ccc(-c4ccc(C#N)cc4)cc3)CC1)C2", "growth inhibition": "92% (active)"}
{"compound": "Nc1ncc(-c2ccc(F)cc2)c2ccc(-c3cccc(F)c3)cc12", "growth inhibition": "99% (active)"}
{"compound": "O=C(NCc1ccc(F)cc1)c1cc(Br)cc(N2CCN(c3ccncc3)CC2)c1", "growth inhibition": "80% (active)"}
{"compound": "O=C(Nc1ccc(Cl)c(Cl)c1)N[C@H]1CCN(CCCCCNC(=O)[C@@H]2C[C@H]2c2ccc(Cl)c(Cl)c2)C1", "growth inhibition": "93% (active)"}
{"compound": "CCOC(=O)c1ccc(COc2ccc(C)nc2)cc1", "growth inhibition": "100% (active)"}
{"compound": "CC(=O)Oc1cc(C(=O)Nc2ccc(Cl)cc2)cc2ccccc12", "growth inhibition": "88% (active)"}
{"compound": "O=C(NC1CCN(c2ccnc3cc(Cl)ccc23)C1)c1ccccc1F", "note": "(configuration not stated)", "growth inhibition": "101% (active)"}
{"compound": "COc1cccc2cc(C(=O)N[C@@H](CC(C)C)C(=O)N[C@H](/C=N/N3CCCC3=O)Cc3ccccc3)oc12", "growth inhibition": "96% (active)"}
{"compound": "O=c1cc(NCCCNCc2csc(Br)c2Sc2ccc(Cl)cc2)[nH]c2ccccc12", "growth inhibition": "95% (active)"}
{"compound": "CS(=O)(=O)Cc1ccc(Nc2nccc(NC3CCN(c4nccc(C(F)(F)F)n4)CC3)n2)cc1", "growth inhibition": "88% (active)"}
{"compound": "CCOc1cc2c(cc1OCC)C(c1ccc(O)c(Cl)c1)NCC2", "note": "(configuration not stated)", "growth inhibition": "98% (active)"}
{"compound": "COc1cc(CN2CCC(C(=O)Nc3ccc(-c4cccc(C)c4)cc3)CC2)ccc1O", "growth inhibition": "100% (active)"}
{"compound": "CCCCCCn1c(Sc2ccc(C#N)c([N+](=O)[O-])c2)nnc1-c1ccc(N(C)C)cc1", "growth inhibition": "92% (active)"}
{"compound": "Cc1ccc(NC(=O)c2ccc(N3CCN(c4ccncc4)CC3)cc2)cc1F", "growth inhibition": "100% (active)"}
{"compound": "Cc1cccc2[nH]c(-c3cccc(-c4ccc(CNCc5cccc(N)c5)cc4)c3)nc12", "growth inhibition": "101% (active)"}
{"compound": "O=C1OC2(CN1CC1CCN(Cc3ccc(O)c(Cl)c3)CC1)c1ccccc1-c1ccccc12", "growth inhibition": "97% (active)"}
{"compound": "CCCN(Cc1nnc(-c2cccs2)o1)C(=O)CSc1nnnn1-c1ccc(C)c(C)c1", "growth inhibition": "96% (active)"}
{"compound": "CCN1C(=O)N(CCC(C)C)C2(CCN(Cc3ccc(OC)cc3O)CC2)C1=O", "growth inhibition": "89% (active)"}
{"compound": "COc1ccc2c(NN=Cc3cccc([N+](=O)[O-])c3)cc(C)nc2c1", "growth inhibition": "101% (active)"}
{"compound": "Cn1cncc1C(=O)Nc1cccc(-c2cccc(-c3nc4ccc(C(F)(F)F)cc4[nH]3)c2)c1", "growth inhibition": "103% (active)"}
{"compound": "N#Cc1ccc(-c2ccc(OCC(O)CN3CCCN(C(=O)C(c4ccc5c(c4)OCO5)N4CCN(C/C=C/c5ccccc5)CC4)CC3)cc2)cc1", "note": "(configuration not stated)", "growth inhibition": "99% (active)"}
{"compound": "COC(=O)c1ccc2nc(-c3ccc(/C=C/C(=O)NC4CCN(Cc5ccccc5)CC4)cc3)[nH]c2c1", "growth inhibition": "100% (active)"}
{"compound": "CC(=O)Nc1nnc(SCc2c(C)cc(C(C)(C)C)cc2C)s1", "growth inhibition": "98% (active)"}
{"compound": "O=C(Cc1ccccc1)NC(CCN1CCC(N(C2CC2)S(=O)(=O)c2cccc(C(F)(F)F)c2)CC1)c1ccc(Cl)c(Cl)c1", "note": "(configuration not stated)", "growth inhibition": "85% (active)"}
{"compound": "CN(C)c1ccc(-c2csc(C(=O)NC3CCN(CCC(C)(C)C)C3)c2)cc1", "note": "(configuration not stated)", "growth inhibition": "95% (active)"}
{"compound": "Cc1ccc(CNC(=O)[C@H](Cc2ccccc2)Nc2cc(C)nc(Nc3ccccc3)n2)cc1", "growth inhibition": "101% (active)"}
{"compound": "CCOC(=O)c1cccc(N/C(N)=N/c2nc(C)cc(NCCc3ccccc3)n2)c1", "growth inhibition": "102% (active)"}
